According to article PMC4336329 (PLoS ONE, 2015):
Among all 310,000 compounds or so, about 14,000 (4.5%) showed an effect of 50% or more. The effect is printed as a negative number. Shown is part of a subset that was picked to be rich in strong results.

target: human ether-à-go-go-related gene (hERG) potassium channel (human, UniProt Q12809); assay: primary screen, population patch clamp on CHO cells stably expressing hERG; higher = less effect of the substance
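Note: peak tail current of the secondary pulse compared with the same well before compound.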

Chain of human ether-à-go-go-related gene (hERG) potassium channel (Q12809 whole entry, looked up): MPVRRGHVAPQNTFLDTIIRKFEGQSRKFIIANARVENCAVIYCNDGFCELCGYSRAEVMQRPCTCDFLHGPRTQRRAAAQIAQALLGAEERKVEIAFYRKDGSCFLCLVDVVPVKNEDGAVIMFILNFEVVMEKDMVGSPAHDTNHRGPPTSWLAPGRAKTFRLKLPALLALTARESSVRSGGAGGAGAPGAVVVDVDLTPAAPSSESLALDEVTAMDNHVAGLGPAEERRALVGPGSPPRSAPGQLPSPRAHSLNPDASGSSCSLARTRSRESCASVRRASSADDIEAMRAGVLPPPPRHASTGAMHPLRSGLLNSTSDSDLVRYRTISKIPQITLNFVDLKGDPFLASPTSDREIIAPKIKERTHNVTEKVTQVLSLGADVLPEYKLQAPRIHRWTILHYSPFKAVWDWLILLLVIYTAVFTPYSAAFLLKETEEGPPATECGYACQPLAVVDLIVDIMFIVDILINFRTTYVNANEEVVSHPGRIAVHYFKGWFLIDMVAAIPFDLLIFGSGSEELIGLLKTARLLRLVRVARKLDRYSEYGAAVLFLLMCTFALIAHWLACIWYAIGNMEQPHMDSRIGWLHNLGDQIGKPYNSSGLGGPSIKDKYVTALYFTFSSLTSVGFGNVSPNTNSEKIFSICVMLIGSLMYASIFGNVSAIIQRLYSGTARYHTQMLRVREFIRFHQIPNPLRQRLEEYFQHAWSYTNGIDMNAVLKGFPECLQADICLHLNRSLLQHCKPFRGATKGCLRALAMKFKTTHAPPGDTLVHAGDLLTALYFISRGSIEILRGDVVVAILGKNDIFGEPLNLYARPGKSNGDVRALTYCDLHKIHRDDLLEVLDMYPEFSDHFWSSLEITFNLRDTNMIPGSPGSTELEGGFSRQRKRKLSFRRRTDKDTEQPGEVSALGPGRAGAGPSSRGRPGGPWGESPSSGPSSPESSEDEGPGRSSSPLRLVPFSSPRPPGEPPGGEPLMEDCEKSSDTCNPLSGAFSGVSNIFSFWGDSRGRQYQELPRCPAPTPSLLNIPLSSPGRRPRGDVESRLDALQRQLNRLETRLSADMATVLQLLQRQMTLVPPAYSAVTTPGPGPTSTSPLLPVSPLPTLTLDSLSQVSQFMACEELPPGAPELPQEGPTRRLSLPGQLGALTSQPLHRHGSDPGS

| Structure (SMILES) | hERG current change (%, negative = inhibition) at 10uM |
| --- | --- |
| O=C(c1ccc(-c2ccccc2)c(F)c1)C1CCCN(CCCn2cccn2)C1 (stereo not drawn) | -69.6% |
| CCC(Sc1nc2cc3c(cc2c(=O)n1Cc1ccco1)OCO3)C(=O)NCCOC (stereo not drawn) | -63.6% |
| CN(C(=O)CCS(=O)(=O)c1ccc2c(c1)oc(=O)n2C)C1CCCCC1 | 3.68% |
| CC(=O)c1sc(NC(=O)c2ccc(COc3ccccc3Cl)o2)nc1C | 33.5% |
| CCCNC(=O)c1onc(CSc2nc3ccccc3[nH]2)c1C(=O)NCCC | -35.7% |
| Cc1nc2ccccc2c2c1CC(C)S2 (stereo not drawn) | -16.8% |
| N=c1c2c3c(sc2ncn1CCCN1CCOCC1)CCCCC3 | -51.2% |
| O=[N+]([O-])c1ccc(N2CCN(CCOCCO)CC2)c([N+](=O)[O-])c1 | -45.6% |
| COc1ccc(C(=O)c2sc(Nc3ccccc3)nc2N)cc1 | 18.1% |
| COc1ccc(CNCCC(c2ccccc2)c2ccc3c(c2)OCO3)cc1.Cl (stereo not drawn) | -75% |
| CC(C)(C)NC(=O)C(c1ccco1)N(C(=O)c1csnn1)c1ccccc1 (stereo not drawn) | -4.55% |
| COc1ccc(C)cc1-n1c(SCC(=O)Nc2cccc(C(=O)O)c2)nc2ccccc2c1=O | 12% |
| O=C(OCc1ccccc1F)c1ccc2c(c1)OCCO2 | 7.26% |
| CC(C)CCN1CCN(Cc2cc3ccccc3[nH]2)CC1CCO (stereo not drawn) | -22.4% |
| NC(=S)Cc1ccc(Cl)cc1Cl | 18.8% |
| C/C(=N\NC(=O)CNC(=O)c1ccc2c(c1)OCCO2)c1ccco1 | 10.7% |
| Cc1ccc(N2C(=O)C(Cc3ccc(O)cc3)NC2=S)cc1C (stereo not drawn) | -7.04% |
| Cc1ccc(CNC(=O)CCC(=O)Nc2nnc(C3CCCCC3)s2)cc1 | 17.6% |
| Cc1c(CN2CCCC(C(=O)Nc3cccc(-n4cccn4)c3)C2)cnn1C (stereo not drawn) | 7.86% |
| O=C(Cc1ccc(F)cc1)N1CCC(CC2CC(c3cccc(Br)c3)=NO2)(C(=O)NCC2CCCCC2)CC1 (stereo not drawn) | -8.67% |
| O=C(CN1CCCCCC1)Nc1ccccc1Cl | 6.75% |
| CCOP(=O)(OCC)c1nc(-c2ccccc2)oc1N1CCCCC1 | 4.4% |
| COC(=O)c1ccccc1S(=O)(=O)N1CCC(C(=O)N2CCC2)CC1 | 3.96% |

| Structure (SMILES) | hERG current change (%, negative = inhibition) at 10uM |
| --- | --- |
| O=C(CN1C(=O)c2cccc3cccc(c23)C1=O)N1CCCCCC1 | 9.58% |
| O=c1c2sccc2nc(SCc2cc(=O)n3ccccc3n2)n1Cc1ccccn1 | -22.3% |
| O=C(CSc1nnc(-c2ccncc2)n1-c1ccccc1)Nc1ccc(C(=O)O)cc1 | 25.5% |
| CN1CCCN(C(=O)/C=C/c2ccc(Cl)cc2Cl)CC1.Cl | -67% |
| CNC(=O)C(C)Sc1ccc(S(=O)(=O)N2CCOCC2)cn1 (stereo not drawn) | -0.356% |
| C=CCn1c(SCCC(=O)O)nnc1-c1cccs1 | 6.75% |
| COC(=O)C1=C(c2ccc(OC(F)(F)F)cc2)C[C@@H]2CC[C@H]1N2C(=O)NCC1CC1 | -58.6% |
| COc1ccc(N(CC(=O)Nc2ccc(F)c(F)c2)S(=O)(=O)c2c(C)n[nH]c2C)cc1 | 18.5% |
| Cc1c(C(=O)/C=C/N(C)C)nnn1-c1ccc(F)c(Cl)c1 | 2.73% |
| COc1ccc(CN2C3CCC2CC(NC(=O)c2cccc(F)c2)C3)cc1 (stereo not drawn) | -75.2% |
| COc1ccc(N2CCN(C(=O)c3cc(=O)c4cc(Cl)ccc4o3)CC2)cc1 | -76.3% |
| CCC(C)N1C(=O)C2C(C(=O)Nc3cccc(OC)c3)C3C=CC2(O3)C1C(=O)NC1CCCCC1C (stereo not drawn) | -6.83% |
| C/C(CC(=O)Nc1ccc(N(C)C)cc1)=N\NC(=O)c1ccccn1 | 7.77% |
| Cl.N=c1sccn1CC(=O)NC(c1ccccc1)c1ccccc1 | -63.3% |
| COc1ccccc1/C=C(/NC(=O)c1ccccc1)C(=O)NCCCn1ccnc1 | 2.6% |
| Nc1nc2c(nc(SCc3ccccc3Br)n2C2OC(CO)C(O)C2O)c(=O)[nH]1 (stereo not drawn) | 34.9% |
| N#Cc1c2c(c(Nc3ccccc3)n3c1nc1ccccc13)CCC2 | 19.5% |
| O=C(CNC(=O)c1ccccc1)Oc1cccc(Cl)c1 | 17.8% |
| CC(CN1CCN(Cc2ccccc2)CC1)c1ccccc1.O=C(O)C(=O)O (stereo not drawn) | -14% |
| O=C(NCCNC(=O)c1cccnc1)c1ccc(Br)cc1 | 14.6% |
| Cc1ncoc1C(=O)N1CCc2c([nH]c3ccccc23)C1C1CCCCC1 (stereo not drawn) | 1.89% |
| COc1ccccc1NC(=O)CN1CCC(C(=O)c2ccc(F)cc2)CC1 | -38.5% |
